Test in all cases: NCI-60 one-dose screen, 48 h (100 = growth as untreated, 0 = no growth, -100 = all killed)
Conditions in all cases: 10 µM unless noted

Experiment [1] has as its system SK-MEL-2 melanoma.
The test system of experiment [2] is SN12C renal.
Experiment [3] concerns UO-31 renal.
The test system of experiment [4] is TK-10 renal.
Experiment [5] deals with ACHN renal.
The test system of experiment [6] is CAKI-1 renal.
For experiment [7], the system named is CCRF-CEM leukemia.
Experiment [8] has as its system MOLT-4 leukemia.
Experiment [9] relates to SR leukemia.
Experiment [10] deals with RPMI-8226 leukemia.
Experiment [11] has as its system OVCAR-8 ovarian.
Experiment [12] deals with OVCAR-5 ovarian.
Experiment [13] deals with OVCAR-4 ovarian.
Experiment [14] has as its system SK-OV-3 ovarian.
The subject of experiment [15] is IGROV1 ovarian.
In experiment [16] the test system is OVCAR-3 ovarian.
The test system of experiment [17] is HS 578T breast.
Experiment [18] has as its system NCI/ADR-RES ovarian.
Experiment [19] deals with EKVX NSCLC.
For experiment [20], the system named is A498 renal.

Compounds without any hit were thinned out: in the full panel of roughly 83,000, 20% have a hit.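 Testing used 96-well plates and a 48-hour single-concentration exposure. Example: -40 means 40% of the starting cells died.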 Values without a mark were called inactive. Calls of active or inactive are those of the source. The calls were made as follows: active = growth percent below 10; inactive = the rest.

The text below walks through data of PubChem BioAssay (NCI).

In the case of `NC(=O)c1ccc[n+](Cc2ccccc2)c1`, the growth in experiment [1] was 110%; in experiment [2], 101%; in [3], 93.8%; in experiment [4], 108%; in [5] it was 103%; in experiment [6], 97.9%. In addition, the growth in experiment [7] is 93.9%; in experiment [8] it was 49%; in experiment [9], 109%; in [10], 89.9%; in [11], 103%; in [12], 96.2%. For the same compound, the growth in experiment [13] was 102%; in experiment [14], 113%; in experiment [15], 111%; in experiment [16], 107%; in [17], 98.5%.
As for `O=C1N(Cc2ccccc2Cl)c2ccccc2C12NN=C(c1ccccc1)S2` (stereo not given), the growth is 91.3% in [1]; 64.1% in experiment [2]; 54.2% in [3]; 105% in experiment [4]; 59.4% in experiment [5]; 47.4% in [6]. Moreover, the growth is 57.3% in [7]; 53.6% in experiment [8]; 40% in [9]; 66.3% in experiment [10]; 45.8% in [11]; 51.8% in experiment [13]. Also, the growth in [14] was 83.2%; in [15], 61.7%; in experiment [16] it was 68.7%; in experiment [17] it was 69.6%; in [18], 45.2%.
Consider `CCCCCCCCCCCCCC`, for which the growth in [19] is 95.2%; in experiment [3], 98.6%; in experiment [5], 111%; in experiment [6] it was 98.9%; in experiment [7], 90.4%; in experiment [8] it was 111%. Moreover, the growth is 103% in experiment [10]; 108% in experiment [12]; 103% in experiment [13]; 104% in experiment [14]; 117% in experiment [15]; 122% in experiment [16]. The values for the growth in [17] and in [18] were 106% and 96.9%, respectively.
`Cc1cc2nc(CN)[nH]c2cc1C`: the growth in experiment [1] was 110%; in experiment [2] it was 111%; in experiment [3], 101%; in experiment [4], 104%; in [5] it was 112%; in experiment [6], 108%. The growth in [20] is 98.7%; in experiment [9] it was 97.2%; in experiment [10], 96.5%; in experiment [11], 106%; in experiment [12] it was 112%; in [13], 112%. Further, the growth in experiment [14] is 104%; in experiment [15], 111%; in experiment [16] it was 100%; in [17], 114%; in experiment [18], 112%.
For `CCCCCCCC/C=C/CCCCCCCC1=NC(C)(C)CN1c1ccccc1`, the growth is 92.6% in experiment [1]; 95.5% in [2]; 61.7% in experiment [3]; 118% in experiment [4]; 101% in experiment [5]; 90.1% in experiment [6]. For the same compound, the growth in [7] is 64.2%; in [8], 85.7%; in experiment [9], 71.8%; in [11] it was 87.3%; in [12], 113%; in experiment [13], 80.2%. Moreover, the growth in [14] was 99.1%; in experiment [15], 101%; in [16], 90.8%; in [17], 89.5%; in [18], 98.1%.
As for `O=C(O)c1ccccc1Oc1cc(-c2ccco2)nc(OCCN2CCOCC2)n1`, the growth in [1] was 100%; in [2], 97.3%; in experiment [3], 87.6%; in experiment [4] it was 97.4%; in experiment [5], 107%; in experiment [6], 96.2%. Also, the growth in [7] is 94.2%; in experiment [8], 101%; in experiment [10] it was 99.8%; in experiment [11], 105%; in experiment [13], 108%; in experiment [14], 99.8%. The results for the growth in experiment [15], in experiment [17] and in experiment [18] were 103%, 112% and 99.7%, respectively.
In the case of `COc1ccc(/C=N/NC(N)=S)c(OC)n1`, the growth was 94% in [1]; 98.5% in experiment [2]; 95.2% in experiment [3]; 112% in experiment [4]; 100% in experiment [5]; 113% in [6]. The growth in experiment [20] is 99.1%; in [8] it was 90.8%; in experiment [9] it was 88.3%; in experiment [10], 94.8%; in experiment [11], 97.7%; in experiment [12], 109%. Moreover, the growth in experiment [13] was 93.9%; in experiment [14], 114%; in [15], 100%; in experiment [16], 111%; in [17], 103%; in experiment [18], 109%.
Regarding `ClC1=NC(Cl)C(Cl)=N/C1=N\c1ncn[nH]1` (stereo not given), the growth in experiment [1] was -5.62% (active); in [2] it was 26.3%; in experiment [3], -81.7% (active); in [5] it was -92.4% (active); in [6], -75.9% (active); in [20] it was 121%. Further, the growth in experiment [8] was -52.2% (active); in experiment [9], -60.4% (active); in [10], -8.16% (active); in [11], -1.21% (active); in [12] it was 85%; in [13], -70.3% (active). In addition, the growth in [14] was 66.3%; in experiment [15] it was -50.2% (active); in [16], -82.2% (active); in [17] it was 123%; in experiment [18] it was 91.9%.
On to `COc1cc(OC)cc(-c2ccc(-c3ccc(C(=N)N)s3)s2)c1`, for which the growth was -85.4% (active) in experiment [1]; -69.5% (active) in experiment [2]; -85.8% (active) in experiment [3]; -88.7% (active) in [4]; -76% (active) in experiment [5]; -86.4% (active) in experiment [6]. Also, the growth in experiment [20] is -80.9% (active); in [8], -71.2% (active); in experiment [9], -47.3% (active); in experiment [10], -62.9% (active); in [11] it was -58.8% (active); in experiment [12], -81% (active). In addition, the growth in experiment [13] is -54.2% (active); in experiment [14], -92.4% (active); in experiment [15], -67.2% (active); in [16] it was -42.9% (active); in experiment [17], -40.4% (active); in [18], -58% (active).
